p53null 32C tox – qHTS Screen for Compounds that Selectively Target Cancer Cells with p53 Mutations: Cytotoxicity of p53 Null Cells at the Permissive Temperature; H1299-neo p53 null cells, ATP luminescence, 24 h, 32C; Potency, µM (highest dose often 46.1 µM), hits mostly cytotoxic; hit rate 0.62% among 55,000; AID 903, 2007; also: nearly all actives have a fitted effect of over 55% in size
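H1299-neo (p53-null) cells, 600/well, were pre-incubated overnight at 37C, then exposed to compounds at up to 46 uM for 24 hr at 32C. Viability was measured as ATP content by luminescence, and AC50 values came from Hill fits.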
PMP22 txn – Cell-based coincidence reporter assay to measure PMP22 gene transcription in S16 Pmp22-F2sN cells - Primary screen; hit rate 2% among 43,000; S16 Pmp22-F2sN Schwann cells, FLuc/NLuc coincidence luminescence, 24 h; Potency, µM (top dose mostly 57.5 µM), hits mostly inhibitors; active = clear falling dose curves in both reporters; inconclusive = both reporters move, but less clearly or upward; inactive = either reporter flat; the % is the NLuc reporter signal
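Schwann cells carrying the coincidence reporter were exposed to library compounds for 24 h at 37C, then lysed and read for FLuc and, after quenching, NLuc luminescence on a CCD imager.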
pS6 MEF inh – Acumen qHTS Assay for Inhibitors of the mTORC1 Signaling Pathway in MEF (Tsc2-/-, p53-/-) Cells: Sytravon | Tsc2-/- p53-/- MEF, phospho-rpS6 immunofluorescence/PI, 24 h | Potency, µM (doses to about 38.3 µM), most hits filed as inhibitors | hit rate 0.78% among 44,000 | AID 493208, 2011; also: nearly all actives have a fitted effect of over 50% in size
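Readout is phospho-S6 Alexa 488 signal normalized to PI per well, reported as % active cells with thresholds set from rapamycin (7.5 nM) and DMSO controls. Cells: Tsc2-/-, p53-/- MEFs, 24 hrs compound at 37 C; PI cell number serves as viability.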
SKOV3 invasion – Primary qHTS assay for Inhibitors of ovarian cancer metastasis using an organotypic tumor microenvironment (TME) model; SKOV3ip1-GFP adhesion/invasion on 3D omental model, fluorescence; Potency, µM (titrated, usually from 45.8 µM), usual class: inhibitors; hit rate 0.1% among 46,000; AID 1963576, 2024; also: nearly all actives have a fitted effect of over 65% in size
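Adhesion/invasion was scored as fixed GFP-labeled SKOV3ip1 cell counts (488/509 nm), normalized to DMSO and tomatine controls. Cancer cells in serum-free medium, with four compound doses (0.36-46 umol/L), sat 2 hr at RT then 16 hr at 37 C on a 48 hr fibroblast/mesothelial/ECM culture.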
S16 F2sN tox – Cell viability qHTS assay in S16 Pmp22-F2sN cells | S16 Pmp22-F2sN Schwann cells viability, CellTiter-Glo, 24 h | Potency, µM (highest dose often 57.5 µM), most hits filed as cytotoxic | hit rate 0.48% among 43,000; also: nearly all actives have a fitted effect of over 65% in size
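S16 Pmp22-F2sN Schwann cells (500-1,000/well) in phenol-red-free DMEM with 10% FBS received 23 nL compound by pin tool for 24 h at 37 °C. Viability was then read as CellTiter-Glo luminescence after 15 min at room temperature.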
p53null 39C tox – qHTS Screen for Compounds that Selectively Target Cancer Cells with p53 Mutations: Cytotoxicity of p53 Null Cells at the Nonpermissive Temperature; H1299 p53-null (neo) cells, 39C, ATPlite viability, 24 h; Potency, µM (highest dose often 46.1 µM), most hits filed as cytotoxic; hit rate 0.97% among 55,000; also: nearly all actives have a fitted effect of over 50% in size
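Concentration-response (up to 46 uM) was run for 24 h at the nonpermissive 39C on H1299-p53A138V or H1299-neo cells. ATP content was measured with ATPlite luminescence. AC50 values were Hill-modeled after normalizing between DMSO and 100 uM tamoxifen killing.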
NLuc saturating – Biochemical NLuc saturation counterscreen for small molecule modulators of PMP22 gene expression - Nano-Glo assay | shares compounds with PMP22 txn | AID 1508638, 2021 | Potency, µM (top dose mostly 57.5 µM), most hits filed as inhibitors | Secreted NLuc enzyme (filtered S16 cell medium), Nano-Glo luminescence | hit rate 4% among 690
NLuc Km counter – Biochemical coelenterazine-based NLuc counterscreen for small molecule modulators of PMP22 gene expression - Km assay. secreted NLuc enzyme, coelenterazine luminescence, Km conditions. Potency, µM (titrated, usually from 57.5 µM), usual class: inhibitors. shares compounds with PMP22 txn. AID 1508639, 2021. hit rate 5% among 690
FLuc counter – Biochemical FLuc counterscreen for small molecule modulators of PMP22 gene expression | shares compounds with PMP22 txn | purified P. pyralis FLuc, luminescence, 10 min | 690 tested, under 10 active | AID 1508640, 2021 | Potency, µM (titrated, usually from 57.5 µM), usual class: inhibitors
Target sequence (P08659 whole entry, looked up): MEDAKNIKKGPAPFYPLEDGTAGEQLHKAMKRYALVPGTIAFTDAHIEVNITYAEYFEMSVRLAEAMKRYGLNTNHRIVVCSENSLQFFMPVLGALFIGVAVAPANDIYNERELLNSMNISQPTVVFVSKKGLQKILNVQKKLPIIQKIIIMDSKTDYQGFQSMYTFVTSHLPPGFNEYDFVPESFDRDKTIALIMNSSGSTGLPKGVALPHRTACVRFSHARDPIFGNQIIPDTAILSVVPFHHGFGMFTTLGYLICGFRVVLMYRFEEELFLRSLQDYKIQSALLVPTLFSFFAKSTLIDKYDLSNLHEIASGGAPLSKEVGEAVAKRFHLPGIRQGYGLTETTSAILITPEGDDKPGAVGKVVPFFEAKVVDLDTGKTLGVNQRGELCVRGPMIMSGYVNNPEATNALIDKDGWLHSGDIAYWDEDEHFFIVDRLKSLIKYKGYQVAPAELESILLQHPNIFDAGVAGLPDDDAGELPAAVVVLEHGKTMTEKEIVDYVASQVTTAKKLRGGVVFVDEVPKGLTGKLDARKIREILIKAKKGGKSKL
S16 F2sN tox cnf – Cell viability qHTS assay in S16 Pmp22-F2sN cells - Confirmatory screen | shares compounds with PMP22 txn | S16 Schwann cells viability, CellTiter-Glo ATP luminescence, 24 h | Potency, µM (series often up to 57.5 µM), usual class: cytotoxic | hit rate 7% among 690 | AID 1508641, 2021
PMP22 txn conf – Cell-based coincidence reporter assay to measure PMP22 gene transcription in S16 Pmp22-F2sN cells - Confirmatory screen; shares compounds with PMP22 txn; S16 Schwann cells Pmp22-F2sN, dual luciferase, 24 h; Potency, µM (series often up to 57.5 µM), usual class: inhibitors; hit rate 22% among 690; active = clear falling dose curves in both reporters; inconclusive = both reporters move, but less clearly or upward; inactive = either reporter flat; the % is the FLuc reporter signal
PMP22 prot conf – Cell-based HiBiT reporter assay to measure PMP22 protein expression in S16 Pmp22-HiBiT cells - Confirmatory screen; 95 tested, under 10 active; S16 Schwann cells Pmp22-HiBiT, luminescence, 48 h; Potency, µM (series often up to 27.9 µM), most hits filed as inhibitors; shares compounds with PMP22 txn
Target sequence (P25094 whole entry, looked up): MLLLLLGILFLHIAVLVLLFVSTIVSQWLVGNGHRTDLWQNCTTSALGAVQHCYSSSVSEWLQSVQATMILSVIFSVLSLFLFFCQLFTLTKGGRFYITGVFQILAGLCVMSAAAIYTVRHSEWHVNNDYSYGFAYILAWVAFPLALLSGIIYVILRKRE
Numbers stand for hits; – = inactive; ? = inconclusive; · = no result given. Hits are enriched below; roughly 3.1% of the tested compounds scored in any of these assays. Unless noted, calls follow the shape of the dose curve; as a rule, active = well fitted curve in the direction sought with a large enough effect; inconclusive = small, poorly fitted or top-dose-only effect, or another doubt; inactive = no such curve, though single readings can be large; an effect the other way counts as inactive or inconclusive.

SMILES	p53null 32C tox	PMP22 txn	pS6 MEF inh	SKOV3 invasion	S16 F2sN tox	p53null 39C tox	NLuc saturating	NLuc Km counter	FLuc counter	S16 F2sN tox cnf	PMP22 txn conf	others
COc1ccc(Nc2nc3c(S(=O)(=O)c4ccccc4)nnn3c3ccc(Cl)cc23)cc1	?	8.91µM	–	–	?	–	–	–	–	?	13.8µM	PMP22 prot conf=?
COc1ccc(N2Cc3cccc(C(=O)Nc4ccc(C(C)C)cc4)c3C2=O)cc1	?	?	–	–	?	4µM	·	·	·	·	·
O=C(C=Cc1cccnc1)NCCCCC1CCN(C(=O)c2ccccc2)CC1	·	·	·	–	·	·	·	·	·	·	·
COc1ccc(CCNc2nc3c(c(=O)n(C)c(=O)n3C)n2Cc2ccc(F)cc2)cc1OC	–	10µM	–	?	?	–	?	?	–	–	–
O=C(c1cc(Cc2n[nH]c(=O)c3ccccc23)ccc1F)N1CCN(C(=O)C2CC2)CC1	·	·	·	–	·	·	·	·	·	·	·
COc1ccc(-n2c(SCC(=O)NCc3ccc(Cl)cc3)nc3ccsc3c2=O)cc1	–	15.8µM	–	–	–	–	–	–	–	–	–
O=C(c1ccc(C=Cc2n[nH]c3ccccc23)cc1)N1CCNCC1	·	·	·	–	·	·	·	·	·	·	·
C[C@@H](Oc1ccc2[nH]nc(C=Cc3cnn(CCO)c3)c2c1)c1c(Cl)cncc1Cl	·	·	·	–	·	·	·	·	·	·	·
CCOC(=O)C1CCN(C(=O)C2CCN(c3nnc(C)c4c(C)n(-c5ccccc5)nc34)CC2)CC1	–	14.1µM	–	–	–	–	–	–	–	–	–
Cc1cccc(NC(=O)c2cnn(-c3ccccc3)c2-n2cccc2)c1C	–	13µM	–	–	–	–	19µM	15µM	–	–	–
Cc1ccc(C(=O)c2oc3ccccc3c2NC(=O)c2nc(S(C)(=O)=O)ncc2Cl)cc1F	–	7.61µM	–	–	?	–	–	–	–	21.7µM	13.1µM
CC1(C)CC(O)CC(C)(C)N1[O]	·	·	·	–	·	·	·	·	·	·	·
Cc1ccc(F)cc1NC(=O)CSc1nc(-c2cccs2)cc(C(F)(F)F)n1	–	14.1µM	?	–	–	?	–	–	–	–	–
Cc1ccccc1-n1c(SCC(=O)c2ccccc2)nnc1-c1ccc(F)cc1	–	17.9µM	?	–	?	–	1.37µM	1.72µM	–	–	?
O=C(/C=C/c1cn(CC(O)CN2CCCCCC2)c2ccccc12)c1ccccc1 (configuration not stated)	–	?	?	–	?	–	·	·	·	·	·
Cc1ccc2nc(/C(C#N)=C/c3ccc(-c4cccc(Cl)c4)o3)[nH]c2c1	–	?	–	–	–	?	·	·	·	·	·
CN(C)CCNC(=O)c1ccc(-n2c(-c3ccccc3)cc3c2CCCC3)cc1	–	20µM	?	–	–	–	–	–	–	?	?
CCOc1ccccc1CNC(=O)CCn1c(=O)c2cccn2c2ccc(F)cc21	–	14µM	?	–	–	–	–	–	–	–	?
CCOc1ccc(-c2nonc2NC(=O)c2oc3cc(C)ccc3c2C)cc1	–	–	?	–	–	–	·	·	·	·	·
COc1ccc2nc(NC(=O)c3nc(S(=O)(=O)Cc4ccc(C)cc4)ncc3Cl)sc2c1	–	7.27µM	?	?	28.2µM	?	–	–	–	–	–
CC(C)OCCCNc1ncnc2sc3c(c12)CCCC3	–	14.1µM	–	–	–	–	–	–	–	–	–
O=C(CCS(=O)(=O)c1nc(-c2ccc3c(c2)OCO3)cc(C(F)(F)F)n1)Nc1ccccc1F	–	?	–	?	–	–	·	·	·	·	·
CCOC(=O)c1cc2c(=O)n3ccccc3nc2n(C)c1=NC(=O)c1c(-c2c(F)cccc2Cl)noc1C	–	2.1µM	–	–	–	–	?	–	–	–	–
NC1CCC(Nc2nc(Nc3ccc(C(=O)N4CCCCC4)cc3)c3ncn(-c4cccc(F)c4)c3n2)CC1 (configuration not stated)	·	·	·	–	·	·	·	·	·	·	·
COc1ccc(Nc2nc3c(S(=O)(=O)c4ccc(C)cc4)nnn3c3ccsc23)cc1Cl	–	8.97µM	–	–	–	?	–	–	–	?	?
Cc1cnc(NC(=O)CSc2nnc(-c3ccccc3)o2)s1	?	·	·	·	·	14.1µM	·	·	·	·	·
